SMILES strings stand for the structures. Among all 140,000 compounds or so, about 680 (0.49%) were called active. No stated cut-off is given here; in the data, active means activation above about 5% (passing the limit was not always enough); inactive means the rest. This excerpt belongs to a sample that is enriched for actives.

Sequence of Galanin receptor type 2 (Homo sapiens) (O43603 whole entry, looked up): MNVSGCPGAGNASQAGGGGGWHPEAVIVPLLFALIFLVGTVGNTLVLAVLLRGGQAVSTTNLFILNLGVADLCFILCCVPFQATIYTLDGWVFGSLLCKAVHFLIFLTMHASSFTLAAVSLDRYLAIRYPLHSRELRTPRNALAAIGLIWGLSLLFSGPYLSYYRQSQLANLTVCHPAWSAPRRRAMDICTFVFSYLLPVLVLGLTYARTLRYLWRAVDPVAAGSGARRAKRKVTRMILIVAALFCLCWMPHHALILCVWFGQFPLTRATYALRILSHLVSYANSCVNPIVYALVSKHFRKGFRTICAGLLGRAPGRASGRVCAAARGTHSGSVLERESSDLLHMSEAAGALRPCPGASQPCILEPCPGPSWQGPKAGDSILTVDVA

The test concerns the target Galanin receptor type 2 (Homo sapiens) (UniProt O43603). The test can be described thus: human galanin receptor 2 activators – cell-based, primary screen (AID 803).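 Further: 0% = vehicle buffer wells and 100% = reference agonist at full effect.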 To be noted: GALR2-expressing cells, agonist activation read-out; hits give high values; concentration not given here.
For the molecule `Cc1ccc(-n2c(-c3ccc([N+](=O)[O-])cc3)nc3ccccc3c2=O)cc1`, the activation is -0.79% (inactive).
Under `Cc1cccc(N2C(=O)NC(=O)/C(=C\c3cnn(-c4ccccc4)c3)C2=O)c1` stands 34.2% (active); under `COc1c(O)ccc2c1-c1c3c(cc4c1C(C2)N(C)CC4)OCO3` (stereo not given), -1.66% (inactive).
The same measure for `CCOP(=O)(OCC)C(NC(=O)c1ccc(C)cc1)C(Cl)(Cl)Cl` (stereo not given): -0.73% (inactive); for `CN1CCN(C(=S)SCC(=O)Nc2ccc(Cl)cc2C(=O)c2ccccc2)CC1`: -0.06% (inactive); for `CCOC(=O)c1c(N)n(CCN2CCOCC2)c2nc3ccccc3nc12`: 1.16% (inactive).
As to `COc1cc(Cn2c(N)c(C(=O)NCc3ccco3)c3nc4ccccc4nc32)cc(OC)c1OC`, the activation was 25% (active).
Regarding `O=C1NC(=O)N(c2ccc(F)cc2)C(=O)/C1=C/c1ccc2c(c1)CCCN2Cc1ccccc1`, the activation is -0.69% (inactive).
With `CCOC(=O)c1c(N)n(Cc2ccccc2)c2nc3ccccc3nc12`, the activation is -0.61% (inactive).
The same measure for `CC(=O)c1c(C)n(C(C)C)c2ccc(O)cc12`: 0.6% (inactive).

Source of the values: PubChem BioAssay AID803 (The Scripps Research Institute Molecular Screening Center, 2007).
